Assay outcomes: PubChem BioAssay, several laboratories
Myeloid diff 2: induction of myeloid progenitor differentiation, primary screen, cell-based, flow cytometry, MLPCN library; 360,000 tested, 1% active; AID 624256, 2012; calls only at 10 µM; ER-HoxA9 myeloid progenitors, lysozyme-GFP differentiation;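 active means normalized GFP-positive differentiation at or above the plate's own cutoff, the solvent-only control mean plus 3 SD; inconclusive means no clear call, values can overlap the other calls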;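 further: cells exposed to compound for four days before flow analysis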
Vif inh: HIV Vif self-association inhibitors, primary screen, imaging, HEK293T, single point; 340,000 tested, 0.35% active; inhibition, % at 7.49 µM; HEK293T cells, Vif self-association by quenched fluorescence, 24 h; in the data active means inhibition above about 50%, passing the limit was not always enough; inconclusive means no clear call, values can overlap the other calls; inactive means below about 31%
ABCB6 inh MLPCN: ABCB6 transporter inhibitors, primary screen, K562-ABCB6 cells, flow cytometry, MLPCN library; K562-ABCB6 porphyrin accumulation, 1 h; active compounds read low; ATP-binding cassette sub-family B member 6 (Homo sapiens), Q9NP58; 360,000 tested, 0.19% active; fluorescence ratio to DMSO, % at 10 µM;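 active means fluorescence ratio to DMSO below 75%, the collection mean minus 3 SD; inconclusive means too few cells collected in the well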;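 further: signal is porphyrin accumulated inside mitochondria; lower ratio means ABCB6 inhibition with less porphyrin fluorescence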
RAD54 branch: inhibitors of human RAD54 branch migration, primary screen, biochemical, fluorescence, single point | 360,000 tested, 0.14% active | inhibition, % at 10.4 µM | RAD54 Holliday junction branch migration, FAM/BHQ fluorescence | DNA repair and recombination protein RAD54-like (Homo sapiens), Q92698;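 active means mean normalized replicate activity at least 40 and at least half of replicates scoring 40 or more; inconclusive means only one of the two criteria met; inactive means mean below 40 and under half of replicates reaching 40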;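 further: inhibitors cause a drop in the FAM fluorescence signal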
Target sequence (Q92698 whole entry, looked up): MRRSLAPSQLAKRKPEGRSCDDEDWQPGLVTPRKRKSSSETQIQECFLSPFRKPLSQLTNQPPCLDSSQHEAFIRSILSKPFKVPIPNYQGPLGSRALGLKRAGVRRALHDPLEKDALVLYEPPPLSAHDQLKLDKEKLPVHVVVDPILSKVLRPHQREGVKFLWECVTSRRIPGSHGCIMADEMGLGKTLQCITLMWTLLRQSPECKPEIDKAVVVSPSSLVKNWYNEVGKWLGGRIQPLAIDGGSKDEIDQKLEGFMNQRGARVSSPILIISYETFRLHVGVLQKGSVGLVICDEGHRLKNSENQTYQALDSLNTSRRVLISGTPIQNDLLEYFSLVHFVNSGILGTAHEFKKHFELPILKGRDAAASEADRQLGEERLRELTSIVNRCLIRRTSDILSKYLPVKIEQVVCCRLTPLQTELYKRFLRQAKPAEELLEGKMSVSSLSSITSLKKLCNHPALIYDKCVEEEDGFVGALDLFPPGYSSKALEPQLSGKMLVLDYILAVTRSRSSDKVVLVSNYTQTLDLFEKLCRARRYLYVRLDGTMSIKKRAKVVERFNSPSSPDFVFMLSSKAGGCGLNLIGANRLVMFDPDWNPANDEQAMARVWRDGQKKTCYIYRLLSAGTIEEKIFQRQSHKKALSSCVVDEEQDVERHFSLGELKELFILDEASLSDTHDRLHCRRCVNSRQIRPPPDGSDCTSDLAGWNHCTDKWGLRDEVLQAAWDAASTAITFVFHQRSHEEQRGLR
N-glyco inh: increase of ERlucT glycosylation luciferase signal, primary screen, N-linked glycosylation inhibitor project, D54 ERlucT cells, luminescence, set 2; D54 ERlucT glycosylation luciferase reporter, 24 h; percent of 100 nM tunicamycin response; 360,000 tested, 0.23% active; reporter increase, % at 12.5 µM;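 active means mean luciferase reporter signal, scaled so untreated is 0 and the glycosylation-blocking control 100, at or above a set limit in every replicate; inconclusive means mean reaches the limit but not every replicate does; inactive means mean below the limit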;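 further: luciferase carries N-glycosylation sites so blocking glycosylation raises the light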
DNA binding: DNA binding of candidate compounds, dose response, artefact control for RAD54 inhibitor project, biochemical, fluorescence polarization, cherry-pick. shares compounds with RAD54 branch. Acridine orange-DNA displacement, 20 min. AC50, µM (highest dose often 35 µM). 460 tested, 8% active. AID 651673, 2012;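 active means signal drop giving an AC50 within twice the top valid tested concentration of each sample, actives reach about 35 µM in these data; inactive means activity opposite to expected, plus the rest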;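 further: polarization loss reports compound binding to salmon sperm DNA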
A number is an active result; 0 = inactive; ? = inconclusive; - = no result shown; + = active, no number. Compounds with a hit are over-represented: about 1.6% of the library has one in this group of screens.

SMILES	Myeloid diff 2	Vif inh	ABCB6 inh MLPCN	RAD54 branch	N-glyco inh	DNA binding
CCc1ccc2nc3nc(C)cc(C)c3c(N)c2c1	+	-	0	88	85	0
CCN1CCc2c(sc(NC(=O)c3ccc(C(=O)c4ccccc4)cc3)c2C(N)=O)C1	0	0	0	?	0	0
COC(=O)C1=C(C)Nc2nc3ccccc3n2C1c1ccccc1F (stereo unspecified)	0	0	0	?	0	0
Oc1ccc(CCNc2c3ccccc3nc3ccccc23)cc1O	?	0	0	116	37	25µM
Cc1cccc2c1-c1sc(C(=O)NCCCN3CCCC(C)C3)cc1CO2 (stereo unspecified)	?	0	0	54	0	0
CC(=O)N(C)C[C@@H]1Oc2cc(-c3cccc(C#N)c3)ccc2S(=O)(=O)N([C@H](C)CO)C[C@@H]1C	-	-	-	0	-	-
O=C(C1CCCCC1)N1CCC(c2nc3c(nnn3Cc3ccccc3Cl)c(=O)[nH]2)CC1	0	0	0	0	0	-
Cc1ccc2c(c1)c1nc3ccccc3nc1n2CCN1CCOCC1	0	0	0	63	0	0
CCCNC(=O)N1[C@H](CO)[C@H](c2ccc(C3=CCCC3)cc2)[C@H]1CNC(C)=O	-	-	-	0	-	-
Cc1cc(C)nc(NC2=NCC(=O)N2c2ccc(F)c(Cl)c2)n1	0	?	0	0	0	-
CN(C)CCCNc1nc2cc(-c3ccccc3)sc2c(=O)n1C	0	0	0	?	0	0
Cc1cc(C)n(-c2nc(NCCN(C)C)c3c4c(sc3n2)COC(C)(C)C4)n1	0	0	0	?	0	0
CN(Cc1ccccc1)C1=CC(=[N+]2CCCC2)CC(C)(C)C1	0	0	0	0	0	-
COc1ccccc1NC(=O)Cn1nnc2sc3c(c2c1=O)CC(C)(C)OC3	0	0	0	?	0	0
CCOC(=O)c1cnc2c(C)cccc2c1NCCCN1CCOCC1	0	0	0	95	0	0
C[C@@H]1CN([C@H](C)CO)C(=O)c2cc(NC(=O)Nc3ccccc3)ccc2O[C@@H]1CN(C)Cc1ccc(-c2ccccc2)cc1	-	-	-	0	-	-
COc1cc2ccccc2cc1C(=O)Nc1sc2c(c1C(N)=O)CCN(C(C)C)C2	?	0	0	81	0	0
COc1ccc(NS(=O)(=O)c2cc(NC(=O)C3CC3)ccc2N2CCOCC2)cc1	0	0	0	0	0	-
CCN(CC)CCNC(=S)Nc1ccc2nc(N3CCN(CC)CC3)cc(C)c2c1	0	0	0	79	0	0
O=c1cc(CSc2n[nH]c(=O)n2C2CC2)c2ccc(O)cc2o1	0	0	0	?	0	0
Cc1ccc(S(=O)(=O)CCSc2ccc(C(F)(F)F)cn2)cc1	0	0	0	?	0	0
Cn1c(NCCN2CCCC2)nc2cc(-c3ccccc3)sc2c1=O	?	0	0	?	0	0
N=c1c(C(=O)NCCN2CCOCC2)cc2c(=O)n3ccccc3nc2n1CCCN1CCOCC1	-	0	0	57	0	0
COC(=O)c1ccccc1S(=O)(=O)N(Cc1cc2ccc(OC)cc2[nH]c1=O)CC1CCCO1 (stereo unspecified)	0	0	0	0	0	-
COc1ccccc1Nc1nc(NCCCN(C)C)nc(N)c1[N+](=O)[O-]	0	0	0	77	0	0
SMILES	Myeloid diff 2	Vif inh	ABCB6 inh MLPCN	RAD54 branch	N-glyco inh	DNA binding
CC(C)NC(=O)N(C)C[C@@H]1Oc2c(NS(=O)(=O)c3cn(C)cn3)cccc2C(=O)N([C@H](C)CO)C[C@@H]1C	-	-	-	0	-	-
CN(C)CCCN(C(=O)c1ccc([N+](=O)[O-])o1)c1nc2cc3c(cc2s1)OCO3	?	0	0	?	0	0
CNC[C@H]1Oc2cc(-c3ccncc3)ccc2S(=O)(=O)N([C@@H](C)CO)C[C@H]1C	-	-	-	0	-	-
C[C@H]1CN([C@@H](C)CO)C(=O)c2cccc(NC(=O)Nc3ccc4c(c3)OCO4)c2O[C@H]1CN(C)C(=O)Nc1cccc2ccccc12	-	-	-	0	-	-
COc1ccc(NC(=O)Nc2ccc3c(c2)C(=O)N([C@@H](C)CO)C[C@@H](C)[C@H](CN(C)S(=O)(=O)c2ccc(C)cc2)OCCCC[C@@H](C)O3)cc1	-	-	-	0	-	-
COc1ccccc1NC(=O)N(C)C[C@@H]1Oc2ncc(C#CCC(C)C)cc2C(=O)N([C@@H](C)CO)C[C@H]1C	-	-	-	0	-	-
CCCN(CCC)CCNC(=O)c1cc2c(-c3ccc(Cl)cc3)nn(C)c2s1	?	0	0	61	0	0
COc1cccc(CNC(=O)c2c[nH]n3c(=O)c(Cl)c(C)nc23)c1	0	0	0	0	0	-
Cc1nnc2c(N3CCN(CCO)CC3)nc3ccccc3n12	0	0	0	?	0	0
CN1C(N)=NC(=O)/C1=C/c1ccccc1F	0	0	0	-	0	-
O=C(N[C@H]1CC[C@H](CCn2cc(-c3ccccc3)nn2)O[C@H]1CO)c1ccccc1F	-	-	-	0	-	-
CCOC(=O)c1c(NC(=O)CCC(=O)O)sc2c1CCCCC2	0	0	0	-	0	-
Cc1ccc(-c2nnc3n2N=C(c2ccc(Br)cc2)CS3)cc1	0	0	0	0	0	-
CN(C)CCCNc1c2ccccc2nc2ccccc12	-	0	0	99	0	7.6µM
CCOC(=O)c1c(C)n(-c2ccc(OC)cc2)c2ccc(O)c(CN(C)C)c12	0	0	0	?	0	0
c1ccc(CNc2c3ccccc3nc3ccccc23)cc1	-	0	0	83	0	29µM
COc1cccc(-c2ccc3c(c2)[C@@H]2[C@@H](CCN2C(=O)c2ccc(F)cc2)[C@@H](CO)N3)c1	-	-	-	0	-	-
CCOC(=O)Cc1csc(NC(=O)c2ccc(C)cc2)n1	0	0	0	-	0	-
CN(C)CCNc1ncnc2sc(-c3ccccc3)cc12	0	0	0	67	0	0
CCN1CCN(C(c2cccc(OC)c2OC)c2nnnn2Cc2ccco2)CC1 (stereo unspecified)	0	0	0	-	0	-
CCN1CCc2c(sc(NC(=O)c3ccc(S(=O)(=O)N4CCOCC4)cc3)c2C(=O)OC)C1	0	0	0	80	0	0
O=C1CCc2cc(S(=O)(=O)NCCCC(=O)N3CCN(Cc4ccc5c(c4)OCO5)CC3)ccc2N1	0	0	0	-	0	-
CC(C)OCCCNc1nc(-c2ccccc2)nc2ccccc12	0	0	0	0	0	-
CCOc1ccc(Nc2c3ccccc3nc3ccccc23)cc1	-	0	0	106	64	27µM
CC[C@]12c3[nH]c4cc(-c5ccco5)ccc4c3CCN1C(=O)[C@@H](CC(=O)NCCCn1ccnc1)C[C@@H]2C(=O)N1CCN(C(=O)c2ccco2)CC1	0	0	0	0	0	-
CC[C@]12c3[nH]c4cc(CCC(=O)N(C)C)ccc4c3CCN1C(=O)[C@@H](CC(=O)NCCN1CCOCC1)C[C@@H]2C(=O)N1CCN(C(=O)c2ccco2)CC1	0	0	0	0	0	-
CN(C)CCCNc1nc(-c2ccccc2)nc2ccccc12	0	0	0	67	0	0
Cc1c(O)c(CN(C)C)cc2c1oc(=O)c1ccccc12	0	0	0	?	0	0
